Only some compounds are listed: those with a hit (about 3.4% of all), similar ones and a draw of the others.
MITF primary = inhibitors of human MITF. AlphaScreen MITF homodimerization, bead proximity signal. inhibition, % at 2.6 µM. 650,000 tested, 0.91% active. AID 1259374; in the data active means inhibition above about 50%;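 further: 0% = vehicle wells with protein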
Target sequence (O75030 whole entry, looked up): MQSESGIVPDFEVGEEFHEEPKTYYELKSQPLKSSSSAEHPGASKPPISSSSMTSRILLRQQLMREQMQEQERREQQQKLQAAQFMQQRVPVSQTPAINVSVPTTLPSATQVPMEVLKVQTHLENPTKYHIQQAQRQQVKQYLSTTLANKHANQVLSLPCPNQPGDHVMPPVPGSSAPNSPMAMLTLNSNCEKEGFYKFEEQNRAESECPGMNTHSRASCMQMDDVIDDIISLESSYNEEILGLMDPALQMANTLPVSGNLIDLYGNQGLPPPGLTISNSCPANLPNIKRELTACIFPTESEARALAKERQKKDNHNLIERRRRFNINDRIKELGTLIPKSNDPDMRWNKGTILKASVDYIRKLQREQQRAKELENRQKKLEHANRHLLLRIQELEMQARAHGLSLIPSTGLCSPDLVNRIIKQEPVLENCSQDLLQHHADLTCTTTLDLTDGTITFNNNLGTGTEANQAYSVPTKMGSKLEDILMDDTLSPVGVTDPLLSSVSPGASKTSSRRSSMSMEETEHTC
GPR151 ag = human GPR151 activation | Q8TDV0 | PathHunter beta-arrestin GPR151 cells, luminescence | activation, % at 11.2 µM | 650,000 tested, 1% active | AID 1508602; in the data active means activation above about 4.9%;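 further: 0% = median of compound wells and 100% = cells with positive control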
TEAD-YAP block = TEAD-YAP interaction inhibition; HEK-TIYL cells, TEAD-Gal4/YAP UAS-luciferase luminescence; inhibition, % at 9.12 µM; 640,000 tested, 1.4% active; in the data active means inhibition above about 32%;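 further: 0% = median of test compound wells and 100% = reference inhibitor wells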
FBW7 activator = human FBW7 E3 ligase activation, primary screen | AlphaScreen FBW7–phospho-cyclin E peptide binding, activator screen | normalized activity (activation), % at 26.1 µM | 650,000 tested, 0.13% active; in the data active means normalized activity above about 1.9%;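 further: purified mutant Fbw7 with reduced substrate affinity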
Starred values were filed as active, the others as inactive.

SMILES	MITF primary	GPR151 ag	TEAD-YAP block	FBW7 activator
C[C@H](O)[C@H]1NC(=O)[C@H]2CN(Cc3cnn(-c4cccc(Cl)c4)c3)CCN2C1=O	19.8	-0.7	2.7	0.3
Cc1nc(NC(C)c2ccccc2)cc(-c2ccccn2)n1 (centres undefined)	25.9	-0.4	36.1*	-0.1
Cc1ccc(N2C(=O)CSC2c2cccc([N+](=O)[O-])c2)cc1F (centres undefined)	-0.2	-1.1	33.6*	-0.3
CCOC(=O)c1c(Cl)nc(Cl)c(Cl)c1Nc1ccc(OC(F)(F)F)cc1	-12.9	-1.0	51.1*	0.2
C/C(=N\NC(=O)c1n[nH]c2c1CCC2)C1CC1	8.1	1.0	52.4*	-0.1
CCn1ccc2ccc(OC)cc2c1=O	16.1	-0.8	-9.6	2.1*
COc1ccc(-n2nc(C(=O)NCC(=O)NCCCN3CCC(C)CC3)c3ccccc3c2=O)c(OC)c1	-10.0	-0.8	-5.2	-0.1
CCOC(=O)C1=C(CN2CCCC2)NC(=O)NC1c1cccs1 (centres undefined)	4.2	-0.8	3.6	0.7
Oc1ccc(CCNc2nc(Nc3ccc(N4CCOCC4)cc3)nc3c2ncn3-c2ccsc2)cc1	19.3	-2.1	42.4*	0.1
c1ccc2c(c1)Nc1ccccc1C2NNC1c2ccccc2Nc2ccccc21	0.0	0.4	69.0*	-0.2
CCOC(=O)C1=C(C)Nc2ncnn2C1c1cc(Br)c(OC)c(OC)c1 (centres undefined)	-4.4	-2.3	50.5*	0.0
O=c1ncn(C2OC(CO)C(O)C2O)c(=O)[nH]1 (centres undefined)	0.1	0.0	74.4*	-0.1
COc1cc(NS(=O)(=O)c2ccc3[nH]c4c(c3c2)CCCC4)cc(OC)c1OC	6.3	1.1	55.3*	0.2
COc1cc(/C=N/n2cnc3scc(-c4cccs4)c3c2=O)ccc1O	1.0	0.2	9.3	0.5
CCN1CCN(Cc2ccc(NC(=O)Nc3ccccc3Cl)cc2)CC1	18.7	-0.2	33.7*	-0.1
Cc1cc(NC(=O)c2ccc(N3CCCCS3(=O)=O)cc2)ccc1Br	19.7	-0.4	10.1	0.0
CCCCCCN1C2=NCCCN2c2ccccc21	7.8	-1.3	36.0*	1.2
CC(C)(C)OC(=O)NC(Cc1ccccc1)C(=O)NCCC(=O)OCCCl (centres undefined)	9.3	0.9	0.8	0.1
CC(C)(C)c1ccc(/C=C/C(=O)Nc2ccccn2)cc1	-7.4	-1.7	70.4*	0.0
COC(=O)c1c(NC(=O)c2cc3nc(-c4ccco4)cc(C(F)(F)F)n3n2)sc2c1CCC(C(C)(C)C)C2 (centres undefined)	2.8	-0.3	-0.1	-0.1
C/C(=N\Nc1ccc(S(N)(=O)=O)cc1[N+](=O)[O-])c1ccc(C(C)(C)C)cc1	8.0	0.9	0.9	-0.2
N#C/C(=C(/O)COC(=O)c1cc(=O)[nH]c(=O)[nH]1)c1nc2ccccc2[nH]1	12.7	-1.3	0.5	0.0
CCCc1oc2ccc(NS(=O)(=O)c3ccc(F)cc3)cc2c1C(=O)OCC	-3.6	0.8	8.8	-0.1
CC(C)n1cc(-c2cnc3ccccc3n2)cn1	-1.2	-8.4	71.6*	-0.2
COc1ccc(O)c(/C=N/NC(=O)c2cncc(Br)c2)c1	-41.3	-0.1	81.0*	-0.1
SMILES	MITF primary	GPR151 ag	TEAD-YAP block	FBW7 activator
O=c1[nH]c(N/N=C/c2ccccc2O)nnc1Cc1ccccc1	101.1*	4.3	59.6*	-0.1
CC[n+]1c(/C=C2\Sc3ccccc3N2CCO)ccc2cc(C)ccc21	9.9	0.7	53.5*	-0.2
CNc1ncnc2c1cnn2-c1cc(Cl)ccc1C	-1.5	-1.1	-9.2	-0.1
CC1(C)CC2CC(C)(CN2c2nc(-c3ccc(Cl)cc3)cs2)C1 (centres undefined)	8.3	-0.8	-10.8	-0.1
Cc1cc(C)cc(OCC(=O)Nc2nc3ccc(S(C)(=O)=O)cc3s2)c1	-0.8	-0.2	1.8	0.1
O=[N+]([O-])c1ccccc1S(=O)(=O)N1CCN(c2ncccn2)CC1	-2.4	0.4	-2.3	0.0
Cc1occc1C(=O)N/N=C/c1cc(Br)ccc1O	17.7	-4.5	47.2*	-0.1
Cn1c(C(=O)O)c(CC(=O)NCC2COc3ccccc3O2)c2ccccc21 (centres undefined)	16.9	1.7	-6.0	0.0
O=C(c1ccc(CN2CCOCC2)o1)N1CCCCC1c1nc2ccc(F)cc2[nH]1 (centres undefined)	12.8	-1.3	1.4	0.6
CC1CCN(Cc2cc(COC(C)C)c3cccnc3c2O)CC1	85.4*	-3.3	15.3	-1.1
CC(C)(C)C(=O)Nc1ccc(-c2nc3ncccc3o2)cc1	-1.6	0.3	59.6*	-0.1
O=C1CCCN1CCCNc1nc(N2CCOCC2)nc2c1ncn2-c1ccsc1	-1.1	-0.3	57.0*	-0.4
CCC(C)c1ccc(NC(=O)CN2c3cccc4cccc(c34)S2(=O)=O)cc1 (centres undefined)	-7.0	-0.5	9.2	0.1
Cc1ccc(Cn2ncc3c(NCCCN4CCOCC4)ncnc32)cc1	-11.4	0.2	-1.2	-0.3

Screening results: PubChem, The Scripps Research Institute Molecular Screening Center
